# Source: PubChem BioAssay (NCI)
# The panel holds about 83,000 compounds, 20% with a hit somewhere; the sample as a whole holds those more often.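 A percent growth of 40 corresponds to 60% growth inhibition; 0 means no net growth; -100 means all cells died. Active threshold: below 10.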 Values without a mark were called inactive. Active and inactive are the calls of the source.
# Test system: HL-60(TB) leukemia
# Test: NCI-60 one-dose screen, 48 h (100 = growth as untreated, 0 = no growth, -100 = all killed)
# Conditions: 10 µM unless noted
row,Structure (SMILES),growth
1,CCC#CC[C@H]1C/C=C2/C(=O)C=C[C@@H]2C/C=C\CCCC(=O)O1,-19.1% (active)
2,CC(C)=C(NC(=O)c1ccccc1)C(=O)O,110%
3,C1CCc2onc(-c3noc4c3CCCCC4)c2CC1,102%
4,O=C1CSC(=S)N1CCc1ccc(O)cc1,92%
5,Cn1ncc2ccc(-c3nc(-c4ccccc4)[nH]c3-c3n[nH]c(=O)n3C3CC3)cc21,84.7%
6,Nc1cc2c(cc1Cl)C(=O)c1ccccc1C2=O,81%
7,O=C(O)c1cccnc1Br,110%
8,CC(C)(C)N1CC(OC(N)=O)C1,110%
9,CCN(C(=O)N1CCN(c2cc3c(cc2F)c(=O)c(C(=O)O)cn3C2CC2)CC1)c1nc(-c2ccc(C)cc2)cs1,7.49% (active)
10,CC1(C)C(=O)CC[C@]2(C)[C@H]3C(=O)C=C4[C@@H]5C[C@@](C)(C(=O)NCCNCCN)CC[C@]5(C)CC[C@@]4(C)[C@]3(C)CC[C@@H]12,90.1%
11,Cc1ccc(S(=O)(=O)n2cc(C(=O)C(=O)N3CCCCC3)c3ccccc32)cc1,85%
12,Clc1ncnc2nc[nH]c12,101%
13,Cc1nc2sc(C(=O)Nc3cccc(Cl)c3)c(N)c2cc1C(O)c1ccccc1 (centres undefined),-40.9% (active)
14,COc1ccc(C2CC(c3ccccc3)=Nc3ccccc3S2)cc1 (centres undefined),85.7%
15,[O-]/[N+](=C\c1ccc(-n2cc(Cc3ccccc3Cc3cn(-c4ccc(/C=[N+](/[O-])c5ccccc5)cc4)nn3)nn2)cc1)c1ccccc1,98.4%
16,COC(=O)/C=C1/SC(N2N=C(c3cccs3)CC2c2ccc(F)cc2)=NC1=O (centres undefined),-7.95% (active)
17,Clc1ccccc1CNc1c2ccccc2nc2ccccc12,13.6%

row,Structure (SMILES),growth
1,C=C(C=O)[C@@H]1CC=C(C=O)CC1,-33.2% (active)
2,COC(=O)c1cncc(C(=O)Nc2ccc(-n3cnc4ccccc43)cc2)c1,93.7%
3,CS(=O)(=O)c1ccc(-c2nc3cc(Cl)ccc3n2CC(=O)N/N=C/c2ccc(Cl)cc2)cc1,25.3%
4,Cc1cccc(NC(=O)Nc2ccc(-n3cnc4cc(-c5ccc(O)cc5)ccc43)cc2)c1,8.69% (active)
5,NS(=O)(=O)c1ccc(N/C=C/C(=O)c2cc3ccccc3oc2=O)cc1,100%
6,CCC(O)C(C)(C)C (centres undefined),114%
7,CCOC(=O)C1=C(CCl)NC(=O)NC1c1ccc2c(c1)OCO2 (centres undefined),56.9%
8,CCN(CC)c1ccc(/C=C(\C#N)c2cc3ccccc3[nH]2)cc1,45.6%
9,Cc1cn(-c2cccc(NC(=O)c3ccc(C)c(Nc4nccc(-c5cccnc5)n4)c3)c2)cn1,10.4%
10,COc1ccc(-c2nn(-c3cccc(Cl)c3)cc2-c2cc(-c3ccc(Br)cc3)nc(N)n2)cc1,88.4%
11,CCNC(=O)Oc1ccc(/C(=C(/CC)Cc2ccccc2)c2ccc(OCCN3CCCC3)cc2)cc1,69.2%
12,CCCCCCCCCCCC(c1ccccc1)N(C)C (centres undefined),104%
13,O=C(Nc1cccc2[nH]c(C(F)(F)F)nc12)c1ccc(F)cc1,49.6%
14,O=CNc1ccc2c(c1)Cc1cccc(NC=O)c1-2,70.6%
15,NS(=O)(=O)c1cn(-c2ncnc3nc[nH]c23)ccc1=O,79.5%
16,CN1CCN(c2ccc(Nc3ncc(Cl)c(NC[C@@H]4CCCO4)n3)cc2)CC1,-6.65% (active)
17,CCn1c(-c2cc3c([nH]c4ccccc43)c(-c3cccc(O)c3)n2)n[nH]c1=S,4.16% (active)
